KDM5B inh: Primary screen for KDM5B Histone Demethylases FDH-coupled qHTS; 220,000 compounds, 2.6% hits; KDM5B demethylase, FDH-coupled NADH fluorescence (FDH is formaldehyde dehydrogenase); Potency, µM (doses to about 57.7 µM), actives largely listed as inhibitors; Lysine-specific demethylase 5B (Homo sapiens), Q9UGL1; active = well fitted inhibition curve with a large enough effect; also: 0% is about no effect; nearly all actives have a fitted effect of over 70% in size
Target sequence (Q9UGL1 whole entry, looked up): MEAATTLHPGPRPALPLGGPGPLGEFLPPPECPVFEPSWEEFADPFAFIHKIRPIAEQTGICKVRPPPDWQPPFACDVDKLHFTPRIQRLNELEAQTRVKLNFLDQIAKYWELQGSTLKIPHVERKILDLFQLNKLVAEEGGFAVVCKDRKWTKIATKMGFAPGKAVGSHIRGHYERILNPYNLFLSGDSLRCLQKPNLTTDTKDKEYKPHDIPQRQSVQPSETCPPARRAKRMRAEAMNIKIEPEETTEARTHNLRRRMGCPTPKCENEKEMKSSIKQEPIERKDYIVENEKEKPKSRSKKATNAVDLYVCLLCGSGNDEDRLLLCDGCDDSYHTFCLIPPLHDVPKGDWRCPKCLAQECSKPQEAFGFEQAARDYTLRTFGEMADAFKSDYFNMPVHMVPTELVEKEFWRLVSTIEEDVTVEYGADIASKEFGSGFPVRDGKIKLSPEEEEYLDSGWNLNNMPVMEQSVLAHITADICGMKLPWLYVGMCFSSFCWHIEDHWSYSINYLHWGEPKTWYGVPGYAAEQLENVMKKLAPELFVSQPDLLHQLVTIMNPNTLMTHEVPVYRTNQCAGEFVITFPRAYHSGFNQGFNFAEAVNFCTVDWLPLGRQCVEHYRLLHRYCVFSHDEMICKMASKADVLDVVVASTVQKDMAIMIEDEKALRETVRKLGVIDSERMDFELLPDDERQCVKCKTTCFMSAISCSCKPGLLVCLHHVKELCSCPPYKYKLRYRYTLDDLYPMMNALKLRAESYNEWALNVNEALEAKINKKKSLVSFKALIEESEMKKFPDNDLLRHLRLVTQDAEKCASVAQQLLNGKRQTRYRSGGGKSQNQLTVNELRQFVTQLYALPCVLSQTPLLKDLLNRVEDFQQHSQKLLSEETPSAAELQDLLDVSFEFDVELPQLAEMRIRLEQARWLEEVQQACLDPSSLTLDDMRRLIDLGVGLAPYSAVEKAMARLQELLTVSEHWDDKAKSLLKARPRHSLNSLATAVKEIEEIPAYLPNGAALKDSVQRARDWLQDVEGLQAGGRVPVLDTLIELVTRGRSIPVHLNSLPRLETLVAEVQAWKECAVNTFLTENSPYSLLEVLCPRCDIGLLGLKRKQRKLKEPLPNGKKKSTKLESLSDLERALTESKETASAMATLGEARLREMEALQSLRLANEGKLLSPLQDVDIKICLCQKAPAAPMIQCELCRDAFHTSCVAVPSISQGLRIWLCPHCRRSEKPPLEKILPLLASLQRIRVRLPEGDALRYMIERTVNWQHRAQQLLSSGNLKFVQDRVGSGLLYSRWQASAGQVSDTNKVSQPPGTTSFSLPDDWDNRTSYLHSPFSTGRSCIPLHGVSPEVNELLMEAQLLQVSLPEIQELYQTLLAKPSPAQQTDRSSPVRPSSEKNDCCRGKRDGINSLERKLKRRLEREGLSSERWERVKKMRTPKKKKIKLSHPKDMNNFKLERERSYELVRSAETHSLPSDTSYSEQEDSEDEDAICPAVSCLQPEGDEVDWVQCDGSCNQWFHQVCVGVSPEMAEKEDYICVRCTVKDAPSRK
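Measured: NADH fluorescence change, 30 min, RT. System: KDM5BΔAP 200 nM final, H3K4me3 peptide, α-KG, Fe(II), ascorbate, NAD⁺ plus FDH, pH 7.5 HEPES. Compounds: titrated, 10 min pre-incubation with enzyme.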
Starred values were filed as active, the others as inactive. The sample as a whole holds a higher share of hits than the screen did. Potency is read from the fitted curve at half-maximal effect.

What do the screens show for `Cc1cn2nc(C(=O)NCc3ccc(Cl)cc3)cc2c(=O)[nH]1`?
KDM5B inh: inactive

How did O=C(NCC1CCN(c2cc(-c3ccc(F)cc3)[nH]n2)CC1)c1n[nH]c2c1CCCC2 do in these assays?
KDM5B inh: inactive

Results for Cc1ccccc1-c1onc(C)c1C(=O)NCc1ccc(F)cc1F ?
KDM5B inh: inactive

How did Cc1cc(C)c(C)c(S(=O)(=O)NC2CCN(c3ccc(=O)n(CC4CC4)n3)CC2)c1C do in these assays?
KDM5B inh: 35µM*

How did COC(=O)C1=C(c2ccccc2)c2ccccc2S(=O)(=O)N1CC(=O)Nc1ccc(F)cc1F do in these assays?
KDM5B inh: inactive

Results for N#Cc1c(/N=C/c2c(F)cccc2Cl)sc2c1CCCC2 ?
KDM5B inh: inactive

Results for O=C(NCc1nnc2n1C(C(=O)O)CC2)c1ccc(F)cc1 (stereo not given) ?
KDM5B inh: 45µM*

How did Cc1ccc(-c2nocc2CCC(=O)O)cc1 do in these assays?
KDM5B inh: inactive

How did O=C(COc1ccccc1)Nc1ccc([C@@H](O)[C@H]2COCC(=O)N2CCCc2ccccc2)cc1 do in these assays?
KDM5B inh: inactive

Results for COc1ccc(N2C(=O)C(C)(C)CS2(=O)=O)cc1S(=O)(=O)N1CCc2ccccc21 ?
KDM5B inh: inactive

How did CN(C)c1cccc(-c2cnc3[nH]cc(CC(=O)N4CCOCC4)c3c2)c1 do in these assays?
KDM5B inh: inactive

How did CN(C)S(=O)(=O)c1cc(NC(=O)c2nn(Cc3ccccc3)c(=O)c3ccccc23)ccc1Cl do in these assays?
KDM5B inh: inactive

How did Cc1ccc2c(=O)cc(C(=O)N(Cc3ccccc3)Cc3ccco3)oc2c1C do in these assays?
KDM5B inh: inactive

Results for CCCCN(Cc1ccccc1)c1ccc(NS(=O)(=O)c2ccc(C(C)(C)C)cc2)cc1C(=O)O ?
KDM5B inh: inactive

How did COCCNc1ncccc1-c1noc([C@@H]2CCCN2Cc2cc(OC)c(OC)c(OC)c2)n1 do in these assays?
KDM5B inh: 32µM*

How did Cc1cc2c(cc1S(=O)(=O)N(C)CC(=O)N1CCCCC1)OC(C)C(=O)N2 (stereo not given) do in these assays?
KDM5B inh: inactive

What do the screens show for `O=C(Nc1ccc(Cl)c(C(F)(F)F)c1)C1=C(c2ccccc2)S(=O)(=O)CCO1`?
KDM5B inh: inactive

What do the screens show for `COc1ccc(NC(=O)Cn2c(-c3cnccn3)nc(C)c(C)c2=O)cc1`?
KDM5B inh: inactive

What do the screens show for `Fc1ccccc1CN1CCCC2(CCN(c3cnccn3)C2)C1` (stereo not given)?
KDM5B inh: 32µM*

Results for O=C(NCCCc1ccccc1)C12CC3CC(CC(C3)C1)C2 ?
KDM5B inh: inactive

Results for CC(C)N(C)S(=O)(=O)c1ccc(Cl)c(C(=O)NCc2ccnc(N3CCCC3)c2)c1 ?
KDM5B inh: inactive

What do the screens show for `O=C(NCCc1ccccc1)c1ccc2c(c1)CCN2S(=O)(=O)c1ccc(Cl)cc1`?
KDM5B inh: inactive

What do the screens show for `c1ccc(-c2cnc3n[nH]c(-c4ccc5c(c4)OCO5)c3n2)cc1`?
KDM5B inh: inactive

How did O=C(NC[C@H]1Cn2c(-c3ccccc3)cnc2CO1)C1CCOCC1 do in these assays?
KDM5B inh: inactive

Results for O=C(Nc1ccc2c(c1)OCCO2)c1cn(-c2ccc(F)cc2)nn1 ?
KDM5B inh: inactive

Results for O=C(NC1CCCCCC1)C1CC(=O)N(c2n[nH]c3cccc(F)c23)C1 (stereo not given) ?
KDM5B inh: 32µM*

How did O=C(CCc1ccccc1)NC1CCN(c2ccccc2S(=O)(=O)C(F)(F)F)CC1 do in these assays?
KDM5B inh: inactive

How did O=c1[nH]c(N2CCOCC2)nc2c1CCN(Cc1cccc(Cl)c1)CC2 do in these assays?
KDM5B inh: inactive

How did O=C(Nc1ccc2ncnc(N3CCCCC3)c2c1)c1ccc(F)c(F)c1 do in these assays?
KDM5B inh: inactive

How did O=c1cc(N2CCOCC2)oc2c(-c3ccncc3)nccc12 do in these assays?
KDM5B inh: 35µM*

How did CCCn1nc(C(=O)Nc2ccc(C(C)=O)cc2)c2ccccc2c1=O do in these assays?
KDM5B inh: inactive

How did CC(Sc1nc(-c2ccccc2)c(-c2ccccc2)o1)C(=O)NC(N)=O (stereo not given) do in these assays?
KDM5B inh: inactive

What do the screens show for `C/C(=N\NC(=O)CCC(=O)NCc1ccccc1)c1ccc(Cl)cc1`?
KDM5B inh: inactive

Results for COc1ccccc1-c1cc2[nH]ccc2c(C(=O)NCc2c(C)cc(C)[nH]c2=O)n1 ?
KDM5B inh: inactive

What do the screens show for `CCc1noc(-c2cccn3c(CNC(=O)c4cccc(F)c4)nnc23)n1`?
KDM5B inh: 22µM*

What do the screens show for `O=C(Cn1c(=O)c2c(ncn2Cc2ccccc2)n(Cc2ccccc2)c1=O)Nc1ccccc1F`?
KDM5B inh: inactive

How did O=C(c1cccs1)N1CCC2(CC1)NC(=O)N(Cc1ccccc1)C2=O do in these assays?
KDM5B inh: inactive

What do the screens show for `CCN1CCN(CCNC(=O)c2nnn3cc(-c4ccccc4)[nH]c(=O)c23)CC1`?
KDM5B inh: 28µM*

How did CCNC(=O)c1cccnc1OC1CCN(Cc2ccccn2)C1 (stereo not given) do in these assays?
KDM5B inh: 20µM*

What do the screens show for `COc1ccc(C)cc1Nc1nc(N)c(C(=O)c2ccc(Br)cc2)s1`?
KDM5B inh: inactive

What do the screens show for `O=C(c1ccc(N2CC3CC(C2)[C@H]2CCCC(=O)N2C3)nc1)N1CCc2ccccc21` (stereo not given in full)?
KDM5B inh: inactive

Results for O=C(Cn1nnc(-c2ccccc2)n1)N1CCC(c2nc3ccccc3s2)CC1 ?
KDM5B inh: inactive

How did Cc1cc(CN(C)Cc2cn(-c3cccc(F)c3)nc2-c2ccc(C)o2)n[nH]1 do in these assays?
KDM5B inh: 25µM*

Results for O=C(C1CC1)N1CCC2(CC1)NCCc1c2[nH]c2ccccc12 ?
KDM5B inh: inactive

What do the screens show for `CN1Cc2nc(-c3ccc4c(c3)OCO4)ccc2OCC1=O`?
KDM5B inh: 32µM*

Results for Cc1noc([C@@H]2CN(Cc3ccc(F)cc3F)C[C@H]2CO)n1 ?
KDM5B inh: inactive

What do the screens show for `COc1cccc(OC)c1OCc1cc(-c2ccco2)on1`?
KDM5B inh: inactive

Results for COc1ccccc1C(=O)NCC(=O)OCCCOC(=O)CNC(=O)c1ccccc1OC ?
KDM5B inh: inactive

How did CC(C)OC(=O)C1=C(N)Oc2c(oc(CO)cc2=O)C1c1ccc(F)cc1F (stereo not given) do in these assays?
KDM5B inh: inactive

What do the screens show for `O=C(C1CCN(C(=O)N2CC3CC(C2)[C@H]2CCCC(=O)N2C3)CC1)N1CCN(c2ccccc2)CC1` (stereo not given in full)?
KDM5B inh: inactive

Results for CCC(CO)(CO)NC(=O)c1nc(-c2ccc3cc[nH]c3c2)no1 ?
KDM5B inh: inactive

Results for N#Cc1ccc(CN2CCC3(CC2)CNC(=O)c2ccccc2O3)cc1 ?
KDM5B inh: inactive

What do the screens show for `O=C(O)C1=CC(/C=C/c2ccccc2)n2ncc(C(=O)Nc3ccccc3Cl)c2N1` (stereo not given)?
KDM5B inh: inactive

Results for C(=N\N=C1c2ccccc2-c2ccccc21)/c1c2ccccc2cc2ccccc12 ?
KDM5B inh: inactive

How did Cc1nn(C)c(C)c1S(=O)(=O)N(CC(=O)Nc1ccc(F)c(Cl)c1)c1ccc(C(C)C)cc1 do in these assays?
KDM5B inh: inactive

What do the screens show for `CC(=O)c1cccc(NC(=O)c2ccc3c(=O)n(-c4cccc(Cl)c4)cnc3c2)c1`?
KDM5B inh: inactive

How did Cc1noc(C)c1-c1cc2cc(CN(C)C)oc2c(NCCc2ccccc2)n1 do in these assays?
KDM5B inh: inactive

Results for O=C(O)CCSc1ccccc1Cl ?
KDM5B inh: inactive

How did O=C(NCc1ccnc2[nH]ccc12)c1ccncc1 do in these assays?
KDM5B inh: inactive

How did COCCNC(=O)C1CC(=O)N(c2n[nH]c3ccccc23)C1 (stereo not given) do in these assays?
KDM5B inh: inactive

From PubChem BioAssay
